# According to PubChem BioAssay (NCI):
# Compounds without any hit were thinned out: in the full panel of roughly 83,000, 20% have a hit.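 Activity criterion: percent growth below 10, measured after cells in 96-well plates were exposed to a single compound concentration for 48 hours.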 Values without a mark were called inactive. The source made the active and inactive calls.
# Legend:
# Assay in all cases: NCI-60 one-dose screen, 48 h (100 = growth as untreated, 0 = no growth, -100 = all killed)
# Settings in all cases: 10 µM unless noted
# SR leukemia = tested on: SR leukemia
# RPMI-8226 leukemia = tested on: RPMI-8226 leukemia
# OVCAR-8 ovarian = tested on: OVCAR-8 ovarian
# OVCAR-5 ovarian = tested on: OVCAR-5 ovarian
# OVCAR-4 ovarian = tested on: OVCAR-4 ovarian
# SK-OV-3 ovarian = tested on: SK-OV-3 ovarian
# IGROV1 ovarian = tested on: IGROV1 ovarian
# OVCAR-3 ovarian = tested on: OVCAR-3 ovarian
# HS 578T breast = tested on: HS 578T breast
# NCI/ADR-RES ovarian = tested on: NCI/ADR-RES ovarian
SMILES,growth (SR leukemia),growth (RPMI-8226 leukemia),growth (OVCAR-8 ovarian),growth (OVCAR-5 ovarian),growth (OVCAR-4 ovarian),growth (SK-OV-3 ovarian),growth (IGROV1 ovarian),growth (OVCAR-3 ovarian),growth (HS 578T breast),growth (NCI/ADR-RES ovarian)
Clc1ccc(/C=N\N=c2\scc(-c3ccc(Cl)cc3)n2/N=C/c2ccc(Cl)cc2)cc1,93%,106%,99.5%,105%,114%,102%,103%,114%,96.5%,109%
N#Cc1c(N)nc2c(nnn2-c2cccc(Br)c2)c1N,83.8%,86.8%,93.8%,108%,107%,101%,93.5%,106%,68.8%,103%
COc1ccc(-c2cc(-c3cc(OC)ccc3O)[nH]c(=O)c2C#N)cc1,10.1%,56.4%,64.3%,119%,80.5%,63.5%,71.6%,27.5%,36.6%,52.7%
CCNCCNc1cc(-c2cccc(C(F)(F)F)c2)c(C#N)c2nc3ccccc3n12,-37.5% (active),-29.3% (active),-39.7% (active),-79.3% (active),-83% (active),-97.2% (active),-74.2% (active),-86.7% (active),-48.3% (active),-55% (active)
O=C1N(c2ccccc2)C(=S)N[C@]12[C@H](c1ccccc1)C1CCCN1[C@]21C(=O)NC2C=CC(Cl)=C[C@H]21 (stereo not given in full),96%,73.7%,78.3%,117%,102%,88%,95.1%,106%,83.6%,102%
O=C(O)C1C[C@](O)(c2ccc(F)cc2)[C@@H](c2ccc(F)cc2)O1 (stereo not given in full),73.8%,69.1%,95.1%,90.8%,107%,97.5%,71.8%,146%,124%,96.5%
CCCCNC(=O)c1cc(NCc2cc(O)ccc2O)ccc1O,41.1%,19.3%,87.6%,107%,90.8%,85.8%,98.4%,54.2%,88%,95%
Cn1nnnc1-c1ccc(N)cc1,87.6%,103%,107%,94.1%,100%,95.8%,99.2%,101%,96.8%,98.1%
CCCCCCCCN(CCCCCCCC)C(=N)c1ccnc2ccccc12,-56.6% (active),-47.7% (active),-66.1% (active),-57.2% (active),-67.1% (active),-27.8% (active),-66.5% (active),-93% (active),-32% (active),-72.5% (active)
COc1ccc(-c2c(N)n[nH]c2-c2ccccc2O)cc1OC,53.9%,52.8%,68.3%,92.2%,94.7%,84.1%,94.6%,108%,91.7%,98.2%
c1ccc(-c2oc3ccccc3c2-c2ccccc2)cc1,57.3%,107%,102%,105%,96.7%,101%,87.8%,100%,110%,110%
C=C(C)[C@@H]1CC[C@@]2(C(=O)O)CC[C@]3(C)C(CCC4[C@@]5(C)CCC(OS(=O)(=O)c6ccccc6)C(C)(C)C5CC[C@]43C)C12 (stereo not given in full),56.7%,30.4%,38.1%,89.7%,54.7%,74.4%,93.7%,50.8%,67.5%,52.5%
COc1cc2c(cc1OC)-c1ccc3cc4c(cc3c1N(CCN(C)C)C2)OCO4,1.13% (active),-41.1% (active),-24.7% (active),8.24% (active),26.7%,-21.2% (active),-31.2% (active),8.78% (active),-2.39% (active),72.3%
Nc1c(-c2nc3ccc(Br)cc3c(=O)[nH]2)nnn1-c1ccccc1,57.7%,92.1%,97.7%,95.8%,6.63% (active),112%,90.3%,80.2%,91.8%,80.9%
CC1(C)N=C(N)N=C(N)N1c1cccc(CN)c1,105%,99.9%,93.3%,89.2%,93.8%,101%,88.8%,94.9%,95.6%,96.4%
CCNCCNc1cc(C2CCCC2)c(C#N)c2nc3ccccc3n12,-4.31% (active),1.72% (active),28.6%,71.2%,-13.5% (active),40.5%,43.7%,-82% (active),-6.97% (active),33.1%
C=C(C)C1CCC(=C)C2CCC3(C)OC12/C=C(/COC(C)=O)CCC3O (stereo not given),74.6%,235%,103%,105%,127%,119%,151%,124%,177%,105%
CN(C)c1ccc(C#Cc2c(F)cccc2Cl)cc1,94.3%,91.3%,93.2%,99.2%,72%,79%,47.2%,90.6%,94.5%,85.3%
Cc1ccc(-n2nnc(C3=NCCc4c3[nH]c3ccc(Cl)cc43)c2C)cc1,52.8%,58.6%,66.8%,80.2%,76.8%,87%,90.5%,83.5%,87.8%,76.3%
CCOc1ccc2nc(-c3cccc(OCC(=O)NC(C)C)c3)nc(Nc3ccc(-c4cn[nH]c4)cc3)c2c1,0.178% (active),-18.4% (active),-22.7% (active),40.8%,-60.3% (active),68.4%,20.9%,-3.59% (active),-44.5% (active),14.3%
COc1ccc(-c2cncnc2N)cc1OC,102%,96.8%,105%,110%,108%,-40.5% (active),111%,115%,107%,105%
N#Cc1c(N)n2c(nc1=Nc1ccc(Cl)cc1)sc1cc(Cl)ccc12,22.6%,87.2%,64.9%,105%,63.1%,77.2%,95.9%,98.1%,33.3%,73.1%
CC(C)CCC[C@@H](C)[C@H]1CCC2C3=CCC4C(=O)C=CC(=O)C4C3CC[C@@]21C (stereo not given in full),13.2%,8.72% (active),0.168% (active),7.74% (active),-9.33% (active),10.5%,-63.2% (active),2.72% (active),8.12% (active),7.87% (active)
CN1CCN(c2ccc(Nc3ncc(Cl)c(NC[C@@H]4CCCO4)n3)cc2)CC1,-0.801% (active),29.5%,27.5%,18.1%,29.7%,28.6%,23.4%,42.8%,6.95% (active),31.3%
Nc1nc(I)c2ncn(C3OC(CO)C(O)C3O)c2n1 (stereo not given),107%,157%,112%,104%,129%,100%,121%,112%,136%,105%
NS(=O)(=O)c1cn(-c2ncnc3nc[nH]c23)ccc1=O,132%,74.7%,107%,93.1%,95.1%,82.2%,97.2%,103%,102%,105%
CN(C)c1ccc2cc(-c3ccccc3F)c(N)nc2c1,6.09% (active),25.2%,22.6%,68.7%,32.8%,28.9%,40.9%,3.93% (active),28.9%,1.98% (active)
CCNCCNc1cc(-c2ccc(C#N)cc2)c(C#N)c2nc3ccccc3n12,-1.04% (active),51.6%,38.7%,75.6%,-34% (active),87.4%,47.7%,-47.7% (active),25.2%,60.9%
